# The source made the active and inactive calls.
# Assays:
# [1] = optical density shifts of acrAB sulA E. coli – strain DRC41, OD650, 48 h, E. coli filamentation inducer project, primary screen (AID 1152); conditions: higher = more signal, called active from +8 up or from −8 down;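 note: E. coli MC1000 strain DRC41 lacking acrAB efflux pump and sulA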
# [2] = probe aLefty1 binding on compound microarray – biochemical, small-molecule microarray, 635/667 nm fluorescence, primary screen (AID 1153); conditions: higher = more signal;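 note: score merges spot fluorescence with signal-to-noise ratio from the scanned slide images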
# [3] = plasmodial surface anion channel blockers, osmotic lysis – cell-based, P. falciparum Indochina, OD700, 1 h, primary screen (AID 1154); conditions: P. falciparum Indochina infected RBC osmotic lysis, higher = more signal, called active from +8 up or from −8 down
# [4] = plasmodial surface anion channel blockers, osmotic lysis – cell-based, P. falciparum Indochina, OD700, 2 h, primary screen (AID 1155);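 note: lysis reports solute entry through the parasite surface anion channel PSAC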; conditions: P. falciparum Indochina infected erythrocytes, higher = more signal, called active from +8 up or from −8 down
# [5] = changes in parasitized red cell lysis, either direction – P. falciparum Indochina, OD700, 3 h, PSAC antagonist project, primary screen (AID 1156); conditions: P. falciparum-infected erythrocytes, osmotic lysis, higher = more signal, called active from +8 up or from −8 down
# [6] = plasmodial surface anion channel blockers, osmotic lysis – cell-based, P. falciparum Indochina, OD700, 18 h, primary screen (AID 1157); conditions: P. falciparum Indochina infected erythrocytes, osmotic lysis OD700, 18 h; higher = more signal, called active from +8 up or from −8 down
# [7] = S6 kinase pathway phospho-S6 level changes – cell-based, A549, cytoblot, luminescence, serum-stimulated, primary screen (AID 1158); conditions: 5 h, higher = more signal;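 note: serum-stimulated A549 lung adenocarcinoma cells; signal is phosphorylated S6 detected by cytoblot immunostaining with HRP secondary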
# [8] = biological target: NADPH oxidase 2 (Homo sapiens) (UniProt P04839); assay: compounds shifting NOX2 Amplex Red fluorescence – cell-based, HEK293-NOX2, PMA-stimulated, NOX inhibitor project, primary screen (AID 1159); conditions: 45 min, higher = more signal, called active from +8 up or from −8 down; note: test concentration not given here
# [9] = biological target: NADPH oxidase 4 (Homo sapiens) (UniProt Q9NPH5); assay: compounds shifting NOX4 Amplex Red fluorescence – cell-based, HEK293-NOX4, tetracycline-induced, NOX inhibitor project, primary screen (AID 1160); conditions: HEK293-NOX4, Amplex Red H2O2 fluorescence, 45 min; higher = more signal, called active from +8 up or from −8 down
# [10] = biological target: NADPH oxidase 5 (Homo sapiens) (UniProt Q96PH1); assay: compounds shifting NOX5 Amplex Red fluorescence – cell-based, HEK293-NOX5, NOX inhibitor project, primary screen (AID 1161); conditions: HEK293-NOX5, ionomycin, 45 min, higher = more signal
# NADPH oxidase 5 (Homo sapiens), sequence (Q96PH1 whole entry, looked up): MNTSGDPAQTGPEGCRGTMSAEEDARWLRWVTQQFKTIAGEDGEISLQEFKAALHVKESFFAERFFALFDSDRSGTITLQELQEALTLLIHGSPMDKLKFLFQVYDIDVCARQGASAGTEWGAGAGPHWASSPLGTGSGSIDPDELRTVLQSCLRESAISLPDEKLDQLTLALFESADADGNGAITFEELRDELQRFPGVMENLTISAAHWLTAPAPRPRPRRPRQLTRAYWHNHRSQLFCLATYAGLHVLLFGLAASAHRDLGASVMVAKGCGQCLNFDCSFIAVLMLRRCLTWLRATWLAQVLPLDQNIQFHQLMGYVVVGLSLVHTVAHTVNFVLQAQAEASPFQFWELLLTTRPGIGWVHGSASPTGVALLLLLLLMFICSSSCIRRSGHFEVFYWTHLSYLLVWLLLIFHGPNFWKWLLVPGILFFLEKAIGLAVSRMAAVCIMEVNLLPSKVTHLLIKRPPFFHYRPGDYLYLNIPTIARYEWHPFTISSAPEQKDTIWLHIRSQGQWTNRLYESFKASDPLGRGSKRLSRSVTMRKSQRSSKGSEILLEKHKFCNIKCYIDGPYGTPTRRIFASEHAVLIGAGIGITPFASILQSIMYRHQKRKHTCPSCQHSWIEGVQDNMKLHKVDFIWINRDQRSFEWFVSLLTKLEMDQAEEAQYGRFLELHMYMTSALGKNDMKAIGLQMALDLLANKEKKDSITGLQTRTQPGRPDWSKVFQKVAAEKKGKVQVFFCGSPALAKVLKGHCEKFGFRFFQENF
# NADPH oxidase 2 (Homo sapiens), sequence (P04839 whole entry, looked up): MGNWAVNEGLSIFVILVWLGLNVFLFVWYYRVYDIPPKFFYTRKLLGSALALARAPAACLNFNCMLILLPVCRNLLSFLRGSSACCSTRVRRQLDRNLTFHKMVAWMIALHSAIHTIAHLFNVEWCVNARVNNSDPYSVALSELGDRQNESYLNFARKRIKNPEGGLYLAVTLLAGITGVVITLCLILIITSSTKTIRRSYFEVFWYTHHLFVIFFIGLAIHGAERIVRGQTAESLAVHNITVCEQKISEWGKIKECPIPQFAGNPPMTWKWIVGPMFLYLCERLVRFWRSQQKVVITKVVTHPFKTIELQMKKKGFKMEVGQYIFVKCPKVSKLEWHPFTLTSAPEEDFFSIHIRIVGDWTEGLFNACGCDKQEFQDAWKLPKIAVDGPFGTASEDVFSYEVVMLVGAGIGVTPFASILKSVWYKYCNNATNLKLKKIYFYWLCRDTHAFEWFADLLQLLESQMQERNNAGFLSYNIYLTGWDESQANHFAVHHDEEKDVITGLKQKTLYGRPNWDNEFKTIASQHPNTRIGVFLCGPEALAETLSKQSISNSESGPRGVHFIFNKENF
# NADPH oxidase 4 (Homo sapiens), sequence (Q9NPH5 whole entry, looked up): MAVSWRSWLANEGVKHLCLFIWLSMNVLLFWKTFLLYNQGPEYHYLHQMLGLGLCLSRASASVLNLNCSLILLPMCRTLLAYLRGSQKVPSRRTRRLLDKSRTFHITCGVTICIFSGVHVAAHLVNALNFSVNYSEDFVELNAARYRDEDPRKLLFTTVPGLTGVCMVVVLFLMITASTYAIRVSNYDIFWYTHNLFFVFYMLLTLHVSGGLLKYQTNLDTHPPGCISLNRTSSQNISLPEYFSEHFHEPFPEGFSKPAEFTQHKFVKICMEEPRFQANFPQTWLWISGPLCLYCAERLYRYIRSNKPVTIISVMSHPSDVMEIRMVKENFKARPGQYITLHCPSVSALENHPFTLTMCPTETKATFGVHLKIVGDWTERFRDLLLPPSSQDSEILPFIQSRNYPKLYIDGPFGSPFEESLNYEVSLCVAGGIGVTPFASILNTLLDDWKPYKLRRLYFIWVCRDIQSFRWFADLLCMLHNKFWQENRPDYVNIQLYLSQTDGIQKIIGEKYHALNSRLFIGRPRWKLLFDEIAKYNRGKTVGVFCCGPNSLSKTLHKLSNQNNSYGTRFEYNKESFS
SMILES,z-score [1],composite z-score [2],z-score [3],z-score [4],z-score [5],z-score [6],z-score [7],z-score [8],z-score [9],z-score [10]
O=C1c2ccccc2[C@@]2(Cc3ccccc3N(Cc3ccccc3)C2=O)[C@H](c2ccc(CO)cc2)N1Cc1ccccc1C(F)(F)F,0.165 (inactive),0.152,1.92 (inactive),-0.0022 (inactive),0.678 (inactive),-0.112 (inactive),-0.106,-2.24 (inactive),0.148 (inactive),1.77
C=CCNC(=O)[C@H]1[C@@H]2C(=O)O[C@@H](c3ccccc3)[C@@H](c3ccccc3)N2[C@@H](c2ccc(O)cc2)[C@]12C(=O)Nc1ccc(C#Cc3ccc(OC)cc3)cc12,-0.837 (inactive),-0.0084,2.41 (inactive),1.05 (inactive),-0.99 (inactive),0.859 (inactive),-0.294,0.143 (inactive),-2.18 (inactive),-0.436
COC(=O)[C@@]1(Cc2ccc(OC)cc2)[C@H]2c3cc(C(=O)N(C)C)n(Cc4ccc(OC)c(OC)c4)c3C[C@H]2CN1C(=O)c1ccccc1,-1.86 (inactive),1.14,2.55 (inactive),0.807 (inactive),0.804 (inactive),1.23 (inactive),-0.574,0.178 (inactive),1.13 (inactive),2.18
COCCOC(=O)N1C(=O)[C@@]2(c3cc(C#CC4=CCCCC4)ccc31)[C@H](c1ccc(OCCO)cc1)N1[C@H](c3ccccc3)[C@H](c3ccccc3)OC(=O)[C@H]1[C@@H]2C(=O)Nc1nc2ccccc2s1,2.88 (inactive),0.114,2.35 (inactive),0.922 (inactive),-0.419 (inactive),1.83 (inactive),1.24,0.821 (inactive),0.824 (inactive),1.35
C=CCC(OC(C)=O)[C@@H]1[C@@H](N(Cc2ccc(-c3ccccc3)cc2)C(=O)c2ccc(C)cc2)c2cc(OCCCO)ccc2N1C(=O)Cc1ccc(OC)cc1 (stereo not given in full),2.25 (inactive),-0.0937,0.398 (inactive),-1.46 (inactive),-0.774 (inactive),-1.43 (inactive),1.52,-0.137 (inactive),1.01 (inactive),2.57
[N-]=[N+]=NCc1ccccc1C[C@]1(C(N)=O)N=C(c2ccc(OCCCO)cc2)O[C@H]1c1ccccc1N=[N+]=[N-],0.125 (inactive),0.588,34.1 (active),32.7 (active),2.52 (inactive),3.39 (inactive),-0.59,-3.15 (inactive),-0.457 (inactive),-2.02
Cc1ccc(S[C@]2(C(=O)NCCN3CCOCC3)CC(=O)N(C3CCCCC3)[C@@H]2c2ccc(CO)cc2)cc1,-0.288 (inactive),0.136,1.47 (inactive),0.502 (inactive),0.512 (inactive),0.377 (inactive),-0.667,0.444 (inactive),1 (inactive),0.923
CC(C)N1C(=O)c2ccccc2[C@](C)(C(=O)NCCCN(C)C)[C@@H]1c1ccc(CO)cc1,0.0259 (inactive),0.0201,2.5 (inactive),0.347 (inactive),0.766 (inactive),0.4 (inactive),0.564,0.288 (inactive),0.893 (inactive),1.15
O=C(CS)NCCCCCCNC(=O)[C@H]1C[C@H]2C(=O)N3CCC[C@H]3C(=O)N2[C@H]1c1ccc(O)cc1,-0.827 (inactive),0.157,3.99 (inactive),0.776 (inactive),-1.85 (inactive),0.179 (inactive),-0.126,1.05 (inactive),0.241 (inactive),0.247
Oc1ccc2cc[n+](Cc3cccc(OC(F)(F)F)c3)cc2c1,0.444 (inactive),-0.606,0.0313 (inactive),-0.0655 (inactive),0.621 (inactive),-0.236 (inactive),-0.522,-1.93 (inactive),-0.554 (inactive),-0.3
C#C[C@H]1Oc2ccccc2S(=O)(=O)N2CCC[C@@H]12,-0.789 (inactive),-0.106,0.264 (inactive),0.276 (inactive),0.0691 (inactive),0.0594 (inactive),0.213,0.281 (inactive),-1.29 (inactive),-0.494
COCCCNC(=O)[C@@]1(Sc2ccc(C)cc2)CC(=O)N(Cc2ccccc2)[C@@H]1c1ccc(CO)cc1,0.186 (inactive),-1.12,1.25 (inactive),0.505 (inactive),1.14 (inactive),0.107 (inactive),-0.0519,0.462 (inactive),0.917 (inactive),0.162
COC(=O)[C@@]1(Cc2ccc(F)cc2)[C@H]2c3cc(C(=O)N(C)C)n(CCc4c[nH]c5ccc(OC)cc45)c3C[C@H]2CN1C(=O)c1ccccc1,-1.77 (inactive),0.441,6.52 (inactive),0.1 (inactive),1.24 (inactive),-0.975 (inactive),1.87,-3.45 (inactive),-3.18 (inactive),-5.53
COc1cc(NN2C(C(O)c3ccccc3)C=CC3C(=O)N(c4ccccc4)C(=O)C32)cc(OC)c1OC (stereo not given),-0.26 (inactive),0.644,1.38 (inactive),0.0862 (inactive),0.86 (inactive),-0.325 (inactive),0.838,-3.61 (inactive),-4.63 (inactive),-7.16
C=C(CCCC)/C(=C/C[C@H](OC(C)=O)c1ccc(CO)o1)c1cc(C(=O)OC)ccc1OC,0.302 (inactive),-0.0501,1.99 (inactive),-0.526 (inactive),1.62 (inactive),-2.02 (inactive),1.61,-0.764 (inactive),-0.262 (inactive),-1.54
CC(=O)NCCCC[C@@H]1NC(=O)[C@@H]2C[C@H](C(=O)NCc3ccc(F)cc3)[C@H](c3ccc(O)cc3)N2C1=O,0.921 (inactive),-0.0601,1.63 (inactive),0.549 (inactive),-1.64 (inactive),0.277 (inactive),-0.0125,0.647 (inactive),0.059 (inactive),1.37
COC(=O)c1c2oc(c1C(=O)OC)C(=O)N[C@H](Cc1ccccc1)Cn1nncc1C1(CCCCC1)NC(=O)N[C@H](CO)CC2,1.74 (inactive),-0.237,5.12 (inactive),1.58 (inactive),0.52 (inactive),0.628 (inactive),0.14,-2.86 (inactive),-2.14 (inactive),-3.47
COCCOC(=O)N1C(=O)[C@@]2(c3ccccc31)[C@H](c1ccc(O)cc1)N1[C@H](c3ccccc3)[C@H](c3ccccc3)OC(=O)[C@H]1[C@@H]2C(N)=O,0.0672 (inactive),-0.379,2 (inactive),1.18 (inactive),1.34 (inactive),0.44 (inactive),-0.0639,-0.198 (inactive),-0.747 (inactive),-0.0275
COCCCNC(=O)[C@]1(Cc2ccccc2N=[N+]=[N-])N=C(c2ccc(OCCCO)cc2)O[C@@H]1c1ccccc1CN=[N+]=[N-],0.871 (inactive),0.766,28.1 (active),21.2 (active),3.17 (inactive),2.71 (inactive),1.97,-0.888 (inactive),0.4 (inactive),-0.209
CC(C)C(CO)N1C(=O)[C@@H]2[C@H]3C(=O)OCC=C[C@H]3OC23C=CCN(c2ccc4ccccc4c2)C(=O)[C@@H]13 (stereo not given in full),-0.165 (inactive),-0.147,0.244 (inactive),0.884 (inactive),0.686 (inactive),0.6 (inactive),-0.575,0.902 (inactive),0.357 (inactive),1.74
C[N+](C)(C)CCCC[C@@H]1NC(=O)[C@H]2C[C@@H](C(=O)O)[C@@H](c3cccc(OCCO)c3)N2C1=O,-0.0215 (inactive),1.69,1.15 (inactive),0.729 (inactive),-1.43 (inactive),0.252 (inactive),0.743,0.114 (inactive),0.0916 (inactive),0.986
C=CC[C@@]1(C(N)=O)N=C(c2ccc(OCCCO)cc2)O[C@@H]1c1ccccc1N=[N+]=[N-],1.3 (inactive),0.355,32.8 (active),32.6 (active),4.04 (inactive),3.37 (inactive),0.305,0.039 (inactive),-0.164 (inactive),-1.76
COCCCNC(=O)[C@@]1(Cc2ccccc2I)c2ccccc2C(=O)N(Cc2ccccc2)[C@H]1c1ccc(CO)cc1,0.263 (inactive),0.243,11.1 (active),2.37 (inactive),1.85 (inactive),1.43 (inactive),-0.231,0.0296 (inactive),0.779 (inactive),0.242
CO[C@H]1O[C@H](CO)[C@@H](OC(=O)Nc2ccccc2-c2ccccc2)[C@H](OC(=O)Nc2ccccc2-c2ccccc2)[C@H]1OC(=O)Nc1ccccc1-c1ccccc1,0.236 (inactive),0.427,3.93 (inactive),1.27 (inactive),-0.623 (inactive),1.16 (inactive),0.311,1.26 (inactive),-0.874 (inactive),-0.439
C=C(C(=O)CC[C@@H](OC(=O)c1cccnc1)c1ccc(CO)o1)C(C)C,-0.766 (inactive),0.329,1.42 (inactive),0.0559 (inactive),0.375 (inactive),0.209 (inactive),-0.211,1.22 (inactive),-0.133 (inactive),0.337
CO[C@H]1O[C@H](CO)[C@@H](OC(=O)Nc2ccc(C(F)(F)F)cc2)[C@H](OC(=O)Nc2ccccc2)[C@@H]1OC(=O)Nc1ccccc1,-0.744 (inactive),-0.407,7.34 (inactive),1.01 (inactive),-0.886 (inactive),0.863 (inactive),-0.143,0.179 (inactive),-0.513 (inactive),-0.468
